Results on 48 compounds are retold here after PubChem BioAssay AID2685 (National Center for Advancing Translational Sciences (NCATS), 2010).

Out of some 320,000 compounds screened, about 2,100 (0.66%) were called active. Inconclusive results (about 53%) are left out. Calls follow the shape of the dose curve; as a rule, active = well fitted inhibition curve with a large enough effect in the signal ratio, with a control signal flat (not every such curve was filed as active); inconclusive = small, poorly fitted or top-dose-only effect, or effect the other way, or a change in a side signal; inactive = flat fitted curve, though single readings scatter; the % refers to the signal ratio. Many of the other results were omitted from the sample, so actives are more common in it than they were.
Potency is read from the fitted curve at half-maximal effect.

The assay in a line: qHTS Assay for Lipid Storage Modulators in Drosophila S3 Cells.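 As to cell number change: cells counted by Cell Tracker Red CMTPX staining in the red channel.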 As to lipid storage change, negative = inhibition: % is scaled to controls: 0 for no effect and ±100 for the full control effect. Particulars: BODIPY lipid droplet fluorescence, 18-24 h, cells fed with added oleic acid; cell number change: measured here: cell count max response; series mostly up to 46.1 µM; lipid storage change, negative = inhibition: at the top concentration. The procedure, abridged:
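Laser-scanning cytometry quantifies lipid droplet accumulation (500–530 nm total intensity; droplet/cell object ratio) in oleic acid-fed (400 uM added) Drosophila S3 cells treated with a concentration series. 20 uM Triacsin C defined 100% inhibition.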
Background: In qHTS, concentration-response curves come from the screen itself.
As for `Cc1ccc(S(=O)(=O)C2(C(=O)N3CCN(c4ccccc4F)CC3)CC2)cc1`, the Potency is 0.731 µM (active) and the cell number change was -5.26%.

Regarding `O=C(NNC(=O)[C@H]1CC=CC[C@H]1C(=O)O)c1ccc(Cl)cc1Cl`, the “lipid storage change, negative = inhibition” value was 2.16% (inactive) and the cell number change came out at 10.3%.

In the case of `CCOc1ccc(NS(=O)(=O)c2cc(C(=O)N3CC(C)OC(C)C3)ccc2C)cc1` (configuration not stated), the “lipid storage change, negative = inhibition” value was 17.9% (inactive).

In the case of `COc1ccc(/C=N/N=C2/NC(=O)CC(C(=O)O)S2)cc1` (configuration not stated), the “lipid storage change, negative = inhibition” value was -10.8% (inactive).

As for `O=C(NC1CCCC1)C1CCCN1C(=O)Oc1ccccc1` (configuration not stated), the “lipid storage change, negative = inhibition” value was -6.65% (inactive) and the cell number change was -16.7%.

Turning to `CC(=O)NC(c1ccco1)c1cc(F)c2cccnc2c1O` (configuration not stated), the “lipid storage change, negative = inhibition” value was -4.42% (inactive) and the cell number change is -4.72%.

As for `CCc1ccc(NC(=O)c2cc(C)nn2-c2ccccc2)cc1`, the “lipid storage change, negative = inhibition” value was 9.85% (inactive) and the cell number change amounted to 2.41%.

Take `COc1cccc(/C=C2\Sc3ccc(C(=O)NCc4cccnc4)cc3N(C)C2=O)c1`: the “lipid storage change, negative = inhibition” value is 0.131% (inactive) and the cell number change was -1.61%.

For `N#Cc1cncc(-c2ccc3c(c2)OCCOCCOCCOCCOCCO3)n1`, the compound was classed as inactive and the cell number change came out at 3.78%.

As for `CCOc1ccc(CCNC(=O)c2sc3nc4n(c(=O)c3c2C)CCC4)cc1`, the “lipid storage change, negative = inhibition” value was -17.7% (inactive) and the cell number change was 17.9%.

In the case of `CC(=O)N(/N=C1\Sc2ccccc2C1=O)c1ccccc1`, the “lipid storage change, negative = inhibition” value is -19.2% (inactive) and the cell number change is -6.02%.

Turning to `CC(=O)Nc1ccc(S(=O)(=O)NCCC(=O)OCc2nc(N)nc(Nc3ccccc3C)n2)cc1`, the “lipid storage change, negative = inhibition” value was 9.3% (inactive) and the cell number change came out at 3.4%.

In the case of `O=S(=O)(c1ccccc1)N1CCN(S(=O)(=O)c2ccc(F)cc2)CC1`, the “lipid storage change, negative = inhibition” value is 28.1% (inactive) and the cell number change is -2.92%.

For the compound `CCCNC(=O)Cn1cnc2sc(C(=O)N3CCN(CCC)CC3)c(C)c2c1=O`, the Potency was 32.6 µM (active) and the cell number change was -2.16%.

Regarding `COc1ccc(OC)c(CCNC(=O)Cn2cccc2C(=O)c2ccccc2)c1`, the outcome was inactive.

As for `COc1ccc(-c2cc3cc(C(=O)O)ccn3c2C(=O)c2ccccc2)cc1`, the “lipid storage change, negative = inhibition” value is -4.15% (inactive) and the cell number change is 2.31%.

Regarding `CC(C)CCn1c(CN(C)Cc2ccccc2)nc2c1c(=O)n(C)c(=O)n2C`, the “lipid storage change, negative = inhibition” value was 15.2% (inactive) and the cell number change was -8.94%.

For the compound `O=C(Nc1cccc(F)c1)c1cccc(S(=O)(=O)N2CCOCC2)c1`, the “lipid storage change, negative = inhibition” value was -3.69% (inactive) and the cell number change turned out to be -12.5%.

As for `Cc1nc2cc(NC(=O)C3COc4ccccc4O3)ccc2s1` (configuration not stated), the “lipid storage change, negative = inhibition” value is 0.94% (inactive) and the cell number change was 3.18%.

For `Cc1cc(C)cc(NC(=O)c2cc3c(=O)n4ccccc4nc3s2)c1`, the Potency is 6.51 µM (active) and the cell number change is -3.42%.

On to `COc1ccc(Cc2nc3ccccc3[nH]c2=O)cc1`, for which the Potency was 3.26 µM (active).

In the case of `O=S(=O)(Nc1ccc2cn[nH]c2c1)c1ccc(Cl)cc1`, the call was inactive.

Regarding `Cc1cccc(NC(=S)NC(C)C(c2ccccc2)N2CCN(C)CC2)c1C` (configuration not stated), the “lipid storage change, negative = inhibition” value is -11.9% (inactive) and the cell number change is -10.3%.

`CCCCc1nc(C(N)=O)c2[nH]c(=O)n(-c3ccc(OC)c(OC)c3)c2n1`: the result was inactive.

For `CN(CCOc1ccc(F)cc1)Cc1ccccc1`, the “lipid storage change, negative = inhibition” value was 11.2% (inactive) and the cell number change amounted to 11.7%.

`CCOc1ccc(CNC(=O)C2Cc3cc(S(=O)(=O)N4CCCCC4)ccc3N2C(C)=O)cc1` (configuration not stated): the “lipid storage change, negative = inhibition” value is -7.83% (inactive) and the cell number change came to 8.5%.

Consider `COC(=O)CN1C(=O)N/C(=C/c2ccc(OC)cc2)C1=O`, for which the “lipid storage change, negative = inhibition” value is -9.61% (inactive) and the cell number change was -7.72%.

Consider `CN(CC(=O)NCc1ccc(F)cc1)S(=O)(=O)c1ccc2c(c1)c(=O)n(C)c(=O)n2C`, for which the outcome was inactive.

Consider `CC(=O)N=c1c(C#N)cc2c(=O)n3cccc(C)c3nc2n1CCCOC(C)C`, for which the compound was classed as inactive and the cell number change turned out to be 13.1%.

In the case of `Cc1ccc(S(=O)(=O)N/N=C\C=C\c2ccccc2)cc1`, the “lipid storage change, negative = inhibition” value was 7.89% (inactive).

For the compound `CC(Oc1ccccc1)c1nnc(N)s1` (configuration not stated), the outcome was inactive and the cell number change is 14.9%.

For the compound `COc1ccc(OC)c(NC(=O)CN2C(=O)C(=O)N(Cc3ccccc3)C2=O)c1`, the Potency is 2.31 µM (active) and the cell number change is -12.4%.

In the case of `CCOC(=O)C1(C)NC(c2ccc(O)cc2)C2C(=O)N(c3ccccc3)C(=O)C21` (configuration not stated), the Potency was 20.6 µM (active) and the cell number change is 13.7%.

Turning to `CC(=O)Nc1ccc(C(=O)N/N=C/c2cccnc2)cc1`, the “lipid storage change, negative = inhibition” value was 12.5% (inactive) and the cell number change was found to be 0.939%.

For the compound `NC(=O)c1nsc(C(=O)N(CC(=O)NC2CCCC2)c2cnc3ccccc3c2)c1N`, the “lipid storage change, negative = inhibition” value was -11% (inactive) and the cell number change is -18%.

Take `O=C(CCNS(=O)(=O)c1ccccc1F)N1CCN(C(c2ccccc2)c2ccccc2)CC1`: the Potency was 23.1 µM (active).

`CCCNc1nc(N)nc(-c2cc(Cl)ccc2OC)n1`: the “lipid storage change, negative = inhibition” value was 5.2% (inactive) and the cell number change worked out at 5.2%.

Regarding `O=C(COC(=O)c1cc2ccccc2o1)NCc1ccco1`, the Potency is 0.206 µM (active) and the cell number change came out at -22.2%.

As to `CCOC(=O)N1CCN(c2c(NC3CCN(Cc4ccccc4)CC3)c(=O)c2=O)CC1`, the “lipid storage change, negative = inhibition” value is 3.89% (inactive) and the cell number change was 6.86%.

Take `O=C1/C(=C/c2ccccc2)SC(=S)N1C1CCS(=O)(=O)C1` (configuration not stated): the “lipid storage change, negative = inhibition” value was -6.37% (inactive) and the cell number change worked out at 7.35%.

Turning to `COc1ccc(CC(=O)N(C)Cc2cccc(F)c2)cc1S(=O)(=O)N1CCOCC1`, the “lipid storage change, negative = inhibition” value is 21.5% (inactive) and the cell number change was 18.8%.

Consider `CC(=O)c1ccc(N2CCN(C(=O)C(=O)c3cn(CC(=O)N4CCCCCC4)c4ccccc34)CC2)cc1`, for which the Potency is 16.4 µM (active) and the cell number change was -13.1%.

In the case of `CNNC(=S)NC1CC2CC1C1C=CCC21` (configuration not stated), the “lipid storage change, negative = inhibition” value was 14.9% (inactive) and the cell number change was found to be 17.5%.

Turning to `Cc1ccc(S(=O)(=O)CCSc2nc(C)cc(C(F)(F)F)c2C#N)cc1`, the Potency is 16.4 µM (active) and the cell number change is -21.5%.

As to `COCCNS(=O)(=O)c1ccc(-c2ccc(Cl)cc2)cc1`, the “lipid storage change, negative = inhibition” value was -0.344% (inactive) and the cell number change is 8.47%.

Regarding `COc1ccc(CC(=O)Nc2nc(-c3ccc(OC)c(OC)c3)cs2)cc1OC`, the “lipid storage change, negative = inhibition” value was -0.677% (inactive) and the cell number change was -7.98%.

As for `O=C(Cn1cnc([N+](=O)[O-])n1)NCCO`, the “lipid storage change, negative = inhibition” value was -0.893% (inactive) and the cell number change was 0.588%.

On to `Cc1ccc(S(=O)(=O)NN2C(=O)c3ccccc3NC2c2ccccc2)cc1` (configuration not stated), for which the “lipid storage change, negative = inhibition” value is 0.893% (inactive) and the cell number change came out at 14.4%.
